The supplement of paper PMC10849652
The full data set covers some 7,900 targets. This sample favours those with a hit. About 0.6% of all pairs of compound and target were hits.

Key:
Assay in all cases: log2 fold change, soluble protein after heating vs DMSO (PISA); higher = thermal stabilisation; K562 cells, 10 uM, 30 min; active = over 0.2 and 3.5 SD of the protein, either way, in both replicates (recomputed)
IRAK-1-4 Inhibitor I = compound: C1COCCN1CCN2C3=CC=CC=C3N=C2NC(=O)C4=CC(=CC=C4)[N+](=O)[O-] [IRAK-1-4 Inhibitor I]
Summary of the method: (§1)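 For each measurement, 10 μM compound was applied for 30 min to K562 cells at 2×10^6 cells/mL. Aliquots were heated for 3 min across 48°C-58°C, pooled, and extracted in PBS with 0.5% NP-40 at 4°C; the supernatant after 21,000xg for 90 min was soluble protein. This was quantified by TMTpro 16plex LC-MS/MS with channel sums equalised, and thermal stability was reported relative to control samples from duplicates, on a log2 fold-change scale.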

ibrutinib = compound: C=CC(=O)N1CCC[C@@H](n2nc(-c3ccc(Oc4ccccc4)cc3)c3c(N)ncnc32)C1 [ibrutinib]
Summary of the method: as §1

[1] = compound: CC(=O)c1cnc2ccc(-c3cc(Cl)c(O)c(Cl)c3)nc2c1N[C@H]1CC[C@H](CN(C)C)CC1
Summary of the method: as §1

ralimetinib = compound: CC(C)(C)Cn1c(N)nc2ccc(-c3[nH]c(C(C)(C)C)nc3-c3ccc(F)cc3)nc21 [ralimetinib]
Summary of the method: as §1

[2] = compound: CC(C)(O)CC(=O)NCCn1ccc2ncnc(Nc3ccc(Oc4cccc(C(F)(F)F)c4)c(Cl)c3)c21
Summary of the method: as §1

[3] = compound: CC(C)C1=C2N=C(C=C(N2N=C1)NCC3=CC=CC=C3)NCCCCCCN
Summary of the method: as §1

[4] = compound: CC(C)C[C@@H](C=O)NC(=O)[C@H](CC(C)C)NC(=O)[C@H](CC(C)C)NC(=O)OCc1ccccc1
Summary of the method: as §1

pinometostat = compound: CC(C)N(C[C@H]1O[C@@H](n2cnc3c(N)ncnc32)[C@H](O)[C@@H]1O)[C@H]1C[C@@H](CCc2nc3cc(C(C)(C)C)ccc3[nH]2)C1 [pinometostat]
Summary of the method: as §1

[5] = compound: CC1=C(C(CC(=O)N1)C2=CC=C(C=C2)C(F)(F)F)C(=O)NC3=C(C=C4C(=C3)C=NN4)F
Summary of the method: as §1

[6] = compound: CC1=C(C2=C(C=C1)C(=O)C3=CC=CC=C3N2CCCN)C
Summary of the method: as §1

[7] = compound: CC1=C(C=C(C=C1)NC(=O)C2=CC(=CC=C2)C(C)(C)C#N)NC3=CC4=C(C=C3)N=CN(C4=O)C
Summary of the method: as §1

[8] = compound: CC1=C(C=C(C=C1)NC(=O)C2=CC(=CC=C2)N(C)C)NC(=O)C3=CC=C(C=C3)O
Summary of the method: as §1

[9] = compound: CC1=CC=C(C=C1)SC2=C3C=C(SC3=CN=C2)C(=O)N
Summary of the method: as §1

[10] = compound: CC1=NC(=CC=C1)C2=C(N=C(N2)C(C)(C)C)C3=CC4=NC=CN=C4C=C3
Summary of the method: as §1

Nexturastat A = compound: CCCCN(Cc1ccc(C(=O)NO)cc1)C(=O)Nc1ccccc1 [Nexturastat A]
Summary of the method: as §1

vemurafenib = compound: CCCS(=O)(=O)Nc1ccc(F)c(C(=O)c2c[nH]c3ncc(-c4ccc(Cl)cc4)cc23)c1F [vemurafenib]
Summary of the method: as §1

[11] = compound: CCCS(=O)(=O)Nc1ccc(F)c(C(=O)c2c[nH]c3ncc(Cl)cc23)c1F
Summary of the method: as §1

[12] = compound: CCCc1cc(C)[nH]c(=O)c1CNC(=O)c1cc(-c2ccnc(N3CCN(C)CC3)c2)cc2c1cnn2C(C)C
Summary of the method: as §1

givinostat = compound: CCN(CC)Cc1ccc2cc(COC(=O)Nc3ccc(C(=O)NO)cc3)ccc2c1 [givinostat]
Summary of the method: as §1

barasertib = compound: CCN(CCCOc1ccc2c(Nc3cc(CC(=O)Nc4cccc(F)c4)[nH]n3)ncnc2c1)CCOP(=O)(O)O [barasertib]
Summary of the method: as §1

Measured: log2 fold change

CDC123 (UniProt O75794)
inactive: IRAK-1-4 Inhibitor I -0.023 | ibrutinib -0.009 | [1] -0.026 | ralimetinib -0.015 | [2] -0.088 | [3] -0.05 | [4] 0.037 | pinometostat -0.009 | [5] 0 | [6] 0.001 | [7] -0.033 | [8] 0.006 | [9] 0.043 | [10] 0.048 | Nexturastat A 0.013 | vemurafenib 0.011 | [11] 0.02 | [12] 0.038 | givinostat -0.01 | barasertib 0.028

CDC25B isoform 4 (UniProt P30305)
Chain of UniProt P30305 (P30305 whole entry, looked up): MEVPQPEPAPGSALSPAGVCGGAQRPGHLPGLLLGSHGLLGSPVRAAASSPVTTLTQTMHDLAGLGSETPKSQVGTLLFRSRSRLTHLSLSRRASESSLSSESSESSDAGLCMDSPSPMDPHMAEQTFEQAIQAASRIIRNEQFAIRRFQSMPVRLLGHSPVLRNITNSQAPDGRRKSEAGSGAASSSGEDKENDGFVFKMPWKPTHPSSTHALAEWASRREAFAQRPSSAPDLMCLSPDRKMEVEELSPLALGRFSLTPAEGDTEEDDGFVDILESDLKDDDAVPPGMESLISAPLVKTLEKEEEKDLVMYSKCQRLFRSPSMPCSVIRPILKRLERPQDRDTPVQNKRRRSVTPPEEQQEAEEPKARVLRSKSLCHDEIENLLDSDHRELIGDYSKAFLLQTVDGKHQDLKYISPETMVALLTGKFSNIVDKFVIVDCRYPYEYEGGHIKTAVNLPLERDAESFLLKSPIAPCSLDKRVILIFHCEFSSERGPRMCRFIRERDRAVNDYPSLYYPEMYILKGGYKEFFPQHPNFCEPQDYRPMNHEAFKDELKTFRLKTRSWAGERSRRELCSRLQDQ
inactive: IRAK-1-4 Inhibitor I 0.068 | ibrutinib 0.037 | [1] -0.302 | ralimetinib 0.079 | [2] -0.049 | [3] 0.021 | [4] -0.02 | pinometostat 0.007 | [5] 0.155 | [7] 0.203 | [8] -0.022 | [9] -0.008 | [10] -0.004 | Nexturastat A -0.039 | vemurafenib 0.054 | [11] -0.077 | [12] -0.352 | givinostat 0.032 | barasertib -0.044

CA8 (UniProt P35219)
Chain of UniProt P35219 (P35219 whole entry, looked up): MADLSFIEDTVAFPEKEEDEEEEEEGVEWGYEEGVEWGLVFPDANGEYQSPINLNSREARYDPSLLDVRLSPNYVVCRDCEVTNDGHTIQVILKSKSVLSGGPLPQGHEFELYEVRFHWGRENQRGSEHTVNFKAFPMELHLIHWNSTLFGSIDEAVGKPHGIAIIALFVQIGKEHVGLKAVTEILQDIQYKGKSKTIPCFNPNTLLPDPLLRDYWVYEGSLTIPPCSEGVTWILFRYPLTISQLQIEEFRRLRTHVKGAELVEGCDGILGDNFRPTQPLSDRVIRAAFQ
inactive: IRAK-1-4 Inhibitor I 0.027 | ibrutinib 0.004 | [1] -0.091 | ralimetinib 0.033 | [2] -0.036 | [3] -0.056 | [4] 0.011 | pinometostat -0.008 | [5] -0.021 | [6] -0.046 | [7] -0.024 | [8] -0.081 | [9] 0.041 | [10] 0.006 | Nexturastat A -0.058 | vemurafenib 0.004 | [11] 0.02 | [12] -0.002 | givinostat 0.077 | barasertib 0.034

CRYM-AS1 (UniProt A6NIL9)
inactive: IRAK-1-4 Inhibitor I 0.13 | ibrutinib 0.172 | [1] -0.017 | ralimetinib -0.063 | [2] -0.108 | [3] -0.088 | [4] 0.168 | pinometostat 0.054 | [5] 0.038 | [6] -0.099 | [7] 0.239 | [8] -0.066 | [10] -0.224 | Nexturastat A 0.332 | vemurafenib 0.161 | [12] -0.049 | givinostat 0.189 | barasertib -0.036

CMTR1 (UniProt Q8N1G2)
Chain of UniProt Q8N1G2 (Q8N1G2 whole entry, looked up): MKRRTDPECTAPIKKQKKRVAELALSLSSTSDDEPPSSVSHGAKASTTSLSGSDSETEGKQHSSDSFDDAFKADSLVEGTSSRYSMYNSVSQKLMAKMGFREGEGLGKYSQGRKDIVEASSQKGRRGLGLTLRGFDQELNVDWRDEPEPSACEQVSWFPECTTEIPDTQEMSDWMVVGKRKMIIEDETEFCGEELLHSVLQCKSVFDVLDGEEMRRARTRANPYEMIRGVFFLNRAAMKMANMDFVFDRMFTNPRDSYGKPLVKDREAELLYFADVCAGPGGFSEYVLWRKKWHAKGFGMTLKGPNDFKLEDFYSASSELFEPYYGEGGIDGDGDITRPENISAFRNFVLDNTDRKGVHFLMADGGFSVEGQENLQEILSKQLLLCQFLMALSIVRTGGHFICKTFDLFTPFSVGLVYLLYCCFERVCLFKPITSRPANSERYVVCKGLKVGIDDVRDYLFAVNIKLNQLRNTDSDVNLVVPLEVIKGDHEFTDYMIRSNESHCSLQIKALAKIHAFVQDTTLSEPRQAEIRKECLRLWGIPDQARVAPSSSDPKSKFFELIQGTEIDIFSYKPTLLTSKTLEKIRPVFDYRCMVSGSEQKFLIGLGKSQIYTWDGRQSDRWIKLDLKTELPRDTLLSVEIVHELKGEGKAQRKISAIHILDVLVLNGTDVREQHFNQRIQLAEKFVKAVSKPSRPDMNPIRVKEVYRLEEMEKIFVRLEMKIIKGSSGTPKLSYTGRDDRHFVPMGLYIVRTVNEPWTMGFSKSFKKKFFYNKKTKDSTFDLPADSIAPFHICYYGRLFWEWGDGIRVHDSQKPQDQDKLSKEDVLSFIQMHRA
inactive: IRAK-1-4 Inhibitor I -0.007 | ibrutinib -0.011 | [1] -0.014 | ralimetinib -0.026 | [2] -0.024 | [3] -0.011 | [4] -0.002 | pinometostat -0.029 | [5] -0.007 | [6] 0.169 | [7] -0.012 | [8] -0.003 | [9] -0.021 | [10] 0.083 | Nexturastat A -0.069 | vemurafenib 0.03 | [11] 0.005 | [12] -0.004 | givinostat -0.062 | barasertib 0.054

CDK8 (UniProt P49336)
Chain of UniProt P49336 (P49336 whole entry, looked up): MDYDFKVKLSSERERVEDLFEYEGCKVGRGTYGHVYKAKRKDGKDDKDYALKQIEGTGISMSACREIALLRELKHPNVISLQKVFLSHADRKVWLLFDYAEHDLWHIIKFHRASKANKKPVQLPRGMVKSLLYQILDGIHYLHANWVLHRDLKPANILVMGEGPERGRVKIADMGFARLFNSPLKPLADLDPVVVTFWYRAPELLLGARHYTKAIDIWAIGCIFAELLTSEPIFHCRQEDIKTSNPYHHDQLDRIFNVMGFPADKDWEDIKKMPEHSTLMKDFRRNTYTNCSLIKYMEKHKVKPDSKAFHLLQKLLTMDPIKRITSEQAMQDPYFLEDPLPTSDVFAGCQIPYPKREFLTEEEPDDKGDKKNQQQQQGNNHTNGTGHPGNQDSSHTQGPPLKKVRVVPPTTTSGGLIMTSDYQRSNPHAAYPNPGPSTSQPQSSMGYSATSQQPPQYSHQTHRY
inactive: IRAK-1-4 Inhibitor I 0.006 | ibrutinib -0.011 | ralimetinib -0.174 | [2] -0.15 | [3] -0.067 | [4] 0.096 | pinometostat -0.057 | [6] -0.005 | [7] 0.002 | [8] -0.005 | [9] 0.322 | [10] 0.064 | Nexturastat A -0.125 | vemurafenib 0.041 | [11] 0.044 | [12] -0.081 | givinostat 0.02 | barasertib -0.343
active: [1] 0.487

C22orf39 (UniProt Q6P5X5)
Chain of UniProt Q6P5X5 (Q6P5X5 whole entry, looked up): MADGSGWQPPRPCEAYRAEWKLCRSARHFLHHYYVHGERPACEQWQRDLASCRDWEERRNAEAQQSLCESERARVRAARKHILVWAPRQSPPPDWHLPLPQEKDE
inactive: IRAK-1-4 Inhibitor I 0.12 | ibrutinib 0.033 | [1] -0.069 | ralimetinib -0.104 | [2] 0.018 | [4] 0.126 | pinometostat 0.035 | [5] 0.014 | [6] 0.213 | [7] -0.033 | [8] 0.059 | [9] -0.058 | [10] -0.008 | Nexturastat A -0.024 | [11] 0.205 | [12] 0.017 | givinostat 0.044 | barasertib -0.042
active: [3] -0.587

CRK (UniProt P46108)
Chain of UniProt P46108 (P46108 whole entry, looked up): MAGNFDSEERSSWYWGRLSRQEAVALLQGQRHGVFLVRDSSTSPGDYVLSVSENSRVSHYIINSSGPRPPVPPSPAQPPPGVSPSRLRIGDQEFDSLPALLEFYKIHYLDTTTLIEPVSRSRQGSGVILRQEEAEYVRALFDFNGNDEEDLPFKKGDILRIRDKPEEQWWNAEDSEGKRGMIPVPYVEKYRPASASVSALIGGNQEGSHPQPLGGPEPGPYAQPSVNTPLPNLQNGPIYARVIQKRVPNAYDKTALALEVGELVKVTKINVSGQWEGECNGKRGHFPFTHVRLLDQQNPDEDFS
active: [1] -0.887 | [7] -0.814
inactive: IRAK-1-4 Inhibitor I -0.046 | ibrutinib -0.097 | ralimetinib -0.013 | [2] -0.007 | [3] -0.003 | [4] 0.032 | pinometostat -0.037 | [5] -0.011 | [6] 0.07 | [8] -0.019 | [9] 0.015 | [10] 0.091 | Nexturastat A -0.006 | vemurafenib 0.048 | [11] 0.009 | [12] -0.008 | givinostat 0.002 | barasertib 0.046

COX5B (UniProt P10606)
Chain of UniProt P10606 (P10606 whole entry, looked up): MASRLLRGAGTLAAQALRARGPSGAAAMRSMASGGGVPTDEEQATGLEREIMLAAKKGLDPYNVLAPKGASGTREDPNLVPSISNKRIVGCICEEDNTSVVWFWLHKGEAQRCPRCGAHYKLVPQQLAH
active: [3] 0.428
inactive: IRAK-1-4 Inhibitor I 0.008 | ibrutinib -0.012 | [1] -0.079 | ralimetinib 0 | [2] 0.106 | [4] -0.082 | pinometostat -0.071 | [5] 0.003 | [6] 0.204 | [7] -0.038 | [8] -0.096 | [9] 0.037 | [10] -0.008 | Nexturastat A -0.043 | vemurafenib 0.037 | [11] -0.044 | [12] 0.013 | givinostat 0.065 | barasertib 0.034

CDKN1B (UniProt P46527)
Chain of UniProt P46527 (P46527 whole entry, looked up): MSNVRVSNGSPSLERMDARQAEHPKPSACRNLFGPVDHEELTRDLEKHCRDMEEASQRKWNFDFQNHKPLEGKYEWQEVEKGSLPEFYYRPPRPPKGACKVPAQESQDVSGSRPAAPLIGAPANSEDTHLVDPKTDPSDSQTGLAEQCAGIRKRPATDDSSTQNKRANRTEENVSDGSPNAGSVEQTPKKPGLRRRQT
active: [4] 0.536
inactive: IRAK-1-4 Inhibitor I 0.023 | ibrutinib 0.015 | [1] 0.173 | ralimetinib -0.024 | [2] 0.012 | [3] 0.215 | pinometostat -0.023 | [5] 0.018 | [7] -0.016 | [8] -0.009 | [9] -0.026 | [10] 0 | Nexturastat A 0.148 | vemurafenib -0.176 | [11] -0.048 | [12] 0.057 | givinostat 0.051 | barasertib -0.063

CASC3 (UniProt O15234)
Chain of UniProt O15234 (O15234 whole entry, looked up): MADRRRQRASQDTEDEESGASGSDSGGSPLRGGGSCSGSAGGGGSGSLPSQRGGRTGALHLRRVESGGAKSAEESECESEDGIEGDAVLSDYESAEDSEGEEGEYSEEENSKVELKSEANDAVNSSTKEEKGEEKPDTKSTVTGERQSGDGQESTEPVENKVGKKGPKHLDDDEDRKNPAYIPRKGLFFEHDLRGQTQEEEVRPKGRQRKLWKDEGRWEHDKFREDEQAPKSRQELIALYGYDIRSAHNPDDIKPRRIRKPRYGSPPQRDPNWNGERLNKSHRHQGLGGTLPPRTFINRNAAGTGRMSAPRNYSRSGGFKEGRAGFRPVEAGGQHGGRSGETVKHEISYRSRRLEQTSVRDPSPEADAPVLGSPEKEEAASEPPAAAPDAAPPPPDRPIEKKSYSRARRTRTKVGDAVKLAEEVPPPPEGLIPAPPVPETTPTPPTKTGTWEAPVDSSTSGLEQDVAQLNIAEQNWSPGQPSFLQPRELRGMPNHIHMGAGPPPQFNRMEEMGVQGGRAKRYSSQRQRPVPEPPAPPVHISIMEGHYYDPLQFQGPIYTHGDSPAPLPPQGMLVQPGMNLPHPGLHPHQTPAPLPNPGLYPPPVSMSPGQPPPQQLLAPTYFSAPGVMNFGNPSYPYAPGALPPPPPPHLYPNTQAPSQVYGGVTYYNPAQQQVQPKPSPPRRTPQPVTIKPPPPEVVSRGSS
active: [1] 0.582
inactive: IRAK-1-4 Inhibitor I -0.014 | ibrutinib 0.1 | ralimetinib 0.07 | [2] -0.023 | [3] 0.411 | [4] -0.036 | pinometostat -0.005 | [5] 0.012 | [6] 0.206 | [7] 0.043 | [8] -0.003 | [9] 0.009 | [10] -0.027 | Nexturastat A -0.004 | vemurafenib -0.156 | [11] -0.061 | [12] -0.065 | givinostat -0.045 | barasertib 0.043

CAMKK2 (UniProt Q96RR4)
Chain of UniProt Q96RR4 (Q96RR4 whole entry, looked up): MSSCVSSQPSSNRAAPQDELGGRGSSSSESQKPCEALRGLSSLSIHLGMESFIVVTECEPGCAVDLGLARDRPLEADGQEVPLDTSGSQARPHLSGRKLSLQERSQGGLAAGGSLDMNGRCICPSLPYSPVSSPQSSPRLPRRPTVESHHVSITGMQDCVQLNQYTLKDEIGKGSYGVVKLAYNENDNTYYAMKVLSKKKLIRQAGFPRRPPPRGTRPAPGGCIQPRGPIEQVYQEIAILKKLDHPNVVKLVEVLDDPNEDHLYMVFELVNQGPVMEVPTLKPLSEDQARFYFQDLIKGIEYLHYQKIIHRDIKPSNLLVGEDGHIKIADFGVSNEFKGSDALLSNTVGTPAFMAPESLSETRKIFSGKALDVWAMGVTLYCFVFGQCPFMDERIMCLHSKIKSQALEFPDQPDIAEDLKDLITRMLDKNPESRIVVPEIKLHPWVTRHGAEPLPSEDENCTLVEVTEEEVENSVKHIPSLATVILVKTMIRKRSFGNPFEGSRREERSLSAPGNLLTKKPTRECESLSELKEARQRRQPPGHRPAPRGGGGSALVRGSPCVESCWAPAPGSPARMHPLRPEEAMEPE
inactive: IRAK-1-4 Inhibitor I -0.05 | ibrutinib -0.069 | [1] 0.131 | ralimetinib -0.117 | [2] 0.002 | [3] 0.069 | [4] -0.052 | pinometostat 0.142 | [5] 0.039 | [6] -0.025 | [7] 0.022 | [8] 0.024 | [9] -0.044 | [10] -0.009 | Nexturastat A 0.154 | vemurafenib 0.037 | [11] -0.043 | [12] 0.277 | givinostat -0.017 | barasertib 0.058

CDK2AP2 (UniProt O75956)
Chain of UniProt O75956 (O75956 whole entry, looked up): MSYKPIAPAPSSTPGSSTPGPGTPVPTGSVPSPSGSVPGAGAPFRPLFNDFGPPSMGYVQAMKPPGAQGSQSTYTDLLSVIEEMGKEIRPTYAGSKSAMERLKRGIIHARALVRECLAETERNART
active: [4] -0.438
inactive: IRAK-1-4 Inhibitor I -0.087 | ibrutinib 0.011 | [1] 0.094 | ralimetinib 0 | [2] -0.077 | [3] 0.258 | pinometostat -0.135 | [5] 0.03 | [8] -0.14 | [10] 0.021 | Nexturastat A 0.022 | [12] -0.065 | givinostat -0.154 | barasertib -0.029

CDK4 (UniProt P11802)
Chain of UniProt P11802 (P11802 whole entry, looked up): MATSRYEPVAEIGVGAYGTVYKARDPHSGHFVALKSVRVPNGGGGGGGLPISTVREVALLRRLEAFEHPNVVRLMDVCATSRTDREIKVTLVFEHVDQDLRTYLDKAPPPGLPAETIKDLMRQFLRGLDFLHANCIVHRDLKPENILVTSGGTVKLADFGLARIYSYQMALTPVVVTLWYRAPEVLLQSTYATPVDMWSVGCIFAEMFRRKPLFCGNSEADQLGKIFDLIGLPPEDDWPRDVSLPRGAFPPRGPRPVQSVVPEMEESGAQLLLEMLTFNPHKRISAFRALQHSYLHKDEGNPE
active: [1] 0.685
inactive: IRAK-1-4 Inhibitor I 0.001 | ibrutinib -0.004 | ralimetinib 0.054 | [2] -0.098 | [3] -0.333 | [4] 0.105 | pinometostat 0.081 | [5] -0.069 | [7] -0.077 | [8] -0.003 | [9] 0.015 | [10] -0.005 | Nexturastat A 0.166 | vemurafenib -0.161 | [11] -0.128 | [12] -0.025 | givinostat -0.009 | barasertib -0.023

COX20 isoform 2 (UniProt Q5RI15)
Chain of UniProt Q5RI15 (Q5RI15 whole entry, looked up): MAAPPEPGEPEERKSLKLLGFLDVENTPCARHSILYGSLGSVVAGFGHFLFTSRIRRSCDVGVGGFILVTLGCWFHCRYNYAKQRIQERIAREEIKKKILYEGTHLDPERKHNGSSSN
inactive: IRAK-1-4 Inhibitor I -0.019 | ibrutinib 0.043 | [1] -0.022 | ralimetinib -0.055 | [2] 0.016 | [3] 0.006 | [4] 0 | pinometostat -0.018 | [5] -0.018 | [6] 0.019 | [7] 0.035 | [8] -0.041 | [9] 0.102 | [10] 0.036 | Nexturastat A -0.038 | vemurafenib -0.036 | [11] -0.041 | [12] 0.069 | givinostat -0.04 | barasertib -0.03
